Screens from PubChem.
BJeLR lethal: MLPCN primary cell-based screen for lethality selective to Ras in HRASV12 cells. inhibition, % (concentration not given with the values). actives 0.17% (n = 300,000). BJeLR (HRASV12) viability, CellTiter-Glo ATP luminescence, 48 h; in the data active means inhibition above about 50%
ugtP null kill: growth inhibition of ugtP-null S. aureus, primary screen, RN4220 ugtP deletion, OD600; actives 0.54% (n = 330,000); AID 1259309, 2017; 16 h; growth inhibition, % (no concentration beside the values); in the data active means growth inhibition above about 68%
RN4220 kill: growth inhibition of S. aureus RN4220, primary screen, OD600. 16 h. inhibition, % (test concentration not listed). actives 0.33% (n = 330,000); in the data active means inhibition above about 85%
PrPC TRFRET: inhibitors of human cell surface prion protein PrPC, primary screen, cell-based, TR-FRET; Major prion protein (Homo sapiens), P04156; inhibition, % at 13.8 µM; TR-FRET read-out; actives 0.43% (n = 370,000); AID 720596, 2013; in the data active means inhibition above about 24%
Large screens that a line does not name were inactive. The list is not random: actives were taken first. Their share in the collection is about 0.95%.

CCn1cc(C(=O)O)c(=O)c2cc(F)c(N3CCN(C(=S)NC(=O)c4ccccc4)CC3)cc21	ugtP null kill 99, RN4220 kill 99
CCC(C)NC(=O)c1cccc(OCc2c(C)noc2C)c1 (configuration not stated)	none
CC(NC(=O)NC1CCCc2ccccc21)C(=O)O (configuration not stated)	none (no result: BJeLR lethal, PrPC TRFRET)
COc1cccc(C=NNC(=O)C(=O)N2CCCCCC2)c1O	none (no result: BJeLR lethal, PrPC TRFRET)
COc1cc(CSC)nc(-c2ccccc2)n1	none
COc1ccccc1C(=O)Nc1ccc(C)cc1C(=O)c1ccccc1	ugtP null kill 93
Cc1nc2ccccc2n1N=Cc1ccc([N+](=O)[O-])o1	ugtP null kill 100, RN4220 kill 101 (no result: BJeLR lethal, PrPC TRFRET)
CCCOc1nc(SCCC)nc2c1cnn2-c1ccccc1	ugtP null kill 93
CCCN1CCN(C(=O)C2CCN(c3nnc(C)c4c(C)n(-c5ccc(C)cc5)nc34)CC2)CC1	none
COc1ccc2[nH]c(C(=O)NN=Cc3ccccc3OC)cc2c1	none (no result: BJeLR lethal, PrPC TRFRET)
C=C(C)C1CC=C(C)C(=NNC(=O)COc2ccc(Cl)cc2)C1 (configuration not stated)	none (no result: BJeLR lethal, PrPC TRFRET)
Cn1ncc(C#N)c1N=CN(Cc1ccccc1)Cc1ccccc1	ugtP null kill 100, RN4220 kill 101 (no result: BJeLR lethal, PrPC TRFRET)
COC(=O)c1ccccc1NC(=O)CSc1nc(C)cc(C)n1	none
COC(=O)c1c(NC(=O)COc2ncnc3ccccc23)sc(C)c1C	none
CC(=O)OCC1=C(C(=O)O)N2C(=O)C(NC(=O)CCn3nc(C(F)(F)F)c(Br)c3C3CC3)C2SC1 (configuration not stated)	ugtP null kill 100, RN4220 kill 100
CCOc1ccc2ccccc2c1C=NNC(=O)CC1(C)OCCCO1	none (no result: BJeLR lethal, PrPC TRFRET)
O=C(Nc1ccc(OCC(F)(F)C(F)F)c(C(F)(F)F)c1)c1ccccc1O	ugtP null kill 100, RN4220 kill 112
CCn1cc(C(=O)O)c(=O)c2cc(F)c(N3CCN(C(=S)Nc4ccc(OC)cc4)CC3)cc21	none
CCCn1c(C(=O)OC)cc2c1ccn2-c1ccc(F)cc1	ugtP null kill 97
CC1(C(=O)NN=Cc2ccc([N+](=O)[O-])o2)CC1(Br)Br (configuration not stated)	ugtP null kill 89 (no result: BJeLR lethal, PrPC TRFRET)
COc1ccc(CNC(=O)c2sc(=O)n(Cc3cc(Cl)ccc3OC)c2C)cc1	none (no result: BJeLR lethal, ugtP null kill, RN4220 kill)
CCOC(=O)OC(C)OC(=O)[C@@H]1N2C(=O)[C@@H](NC(=O)[C@H](N)c3ccccc3)[C@H]2SC1(C)C (some centres not stated)	none (no result: BJeLR lethal, ugtP null kill, RN4220 kill)
Cc1ccc(S(=O)(=O)N(c2nc(N(C)C)nc(N(C)C)n2)n2cnnc2)cc1	ugtP null kill 98, RN4220 kill 94
O=C(C(=O)N1CCC(CNS(=O)(=O)c2ccc3ccccc3c2)CC1)c1cc2ccccc2o1	none (no result: BJeLR lethal, ugtP null kill, RN4220 kill)
O=C(CCN1C(=O)C2C3C=CC(C4CC34)C2C1=O)Oc1cccc2cccnc12 (configuration not stated)	ugtP null kill 98, RN4220 kill 100
CCOc1ccc(-n2nc3c(Cl)nnc(C)c3c2C)cc1	none
Cc1cc(NN=Cc2ccc([N+](=O)[O-])o2)nc2ccccc12	none (no result: BJeLR lethal, PrPC TRFRET)
COc1ccc(N/N=C(/N=Nc2nc(C)cc(=O)[nH]2)c2ccccc2)cc1	BJeLR lethal 67 (no result: ugtP null kill, RN4220 kill)
CCCCCC(=O)N/N=C(\C)c1ccc(NC(=O)c2ccco2)cc1	none (no result: ugtP null kill, RN4220 kill)
CCCc1c(-c2cccc(F)c2)ncn1Cc1ccccc1OC	none (no result: BJeLR lethal, ugtP null kill, RN4220 kill)
CC1(C)SC2C(NC(=O)COc3ccccc3)C(=O)N2C1C(=O)OCc1ccccc1 (configuration not stated)	ugtP null kill 100, RN4220 kill 100 (no result: BJeLR lethal, PrPC TRFRET)
O=C(O)CCCN1C(=O)/C(=C\c2ccco2)SC1=S	none
CC(=O)N1CCN(c2ccnc3cc(Cl)ccc23)CC1	none
O=C(Nc1nnc(SCc2ccc(F)cc2)s1)c1ccccn1	ugtP null kill 99, RN4220 kill 98
COc1ccc2c(c1O)C(=O)c1ccccc1C2=O	none (no result: ugtP null kill, RN4220 kill, PrPC TRFRET)
CCOc1ccc(C(C)=O)cc1CSC(=N)N	none
CCOC(=O)C1CCN(S(=O)(=O)c2c(Cl)ccc3nonc23)CC1	BJeLR lethal 60 (no result: ugtP null kill, RN4220 kill)
CCCCCC(=O)NC(=S)Nc1ccc(NC(=O)c2ccco2)cc1	ugtP null kill 88
O=C(NN=Cc1cccc2ccccc12)C1CC1	none (no result: BJeLR lethal)
Cc1nnc(SCC2=C(C(=O)O)N3C(=O)C(NC(=O)Cn4nc(C(F)F)c(Cl)c4C)C3SC2)s1 (configuration not stated)	ugtP null kill 100, RN4220 kill 100
CCOC(=O)CSc1nc2ccccc2c(=O)n1CC	none
Nc1nc(N)c2c(ccc3nccc32)[nH]1	BJeLR lethal 66 (no result: ugtP null kill, RN4220 kill)
CC(=O)OCC1=C(C(=O)O)N2C(=O)C(NC(=O)Cn3nc(C(F)F)c(Cl)c3C)C2SC1 (configuration not stated)	ugtP null kill 96, RN4220 kill 99
COc1ccc(Oc2cc(C)c3cccc(C)c3n2)cc1	ugtP null kill 96
Cn1c(CCNC(=O)C2CCCCC2)nc2cc([N+](=O)[O-])ccc21	none
CCOc1ccc(S(=O)(=O)NN=C(C)c2ccc(OC)cc2OC)cc1	none (no result: BJeLR lethal, PrPC TRFRET)
CN1C(=O)C2(C(C#N)=C(N)Oc3n[nH]c(-c4ccc(Cl)cc4)c32)c2ccccc21 (configuration not stated)	RN4220 kill 98
CC(C)CC1CN=C(N)N1CC1CCCN1CC(C)N1CC(Cc2ccccc2)N(CCc2ccc(Cl)c(Cl)c2)C1=N (configuration not stated)	ugtP null kill 101, RN4220 kill 101 (no result: BJeLR lethal, PrPC TRFRET)
CC(C)C(CN1CCCC1CN1C(N)=NCC1Cc1ccccc1)N1CC(Cc2ccccc2)N(CCc2ccc(Cl)c(Cl)c2)C1=N (configuration not stated)	ugtP null kill 100, RN4220 kill 101 (no result: BJeLR lethal, PrPC TRFRET)
CC(C)(C)c1ccc(C(=O)NCC(=O)NN=Cc2cccs2)cc1	none (no result: BJeLR lethal, PrPC TRFRET)
CCCCN1C(=N)N([C@@H](C)CN2CCC[C@H]2CN2C(N)=NC[C@H]2CC(C)C)C[C@H]1[C@H](C)CC	none (no result: BJeLR lethal, ugtP null kill, RN4220 kill)
C[n+]1c(-c2ccccc2)c2cc(N)ccc2c2ccc(N)cc21	ugtP null kill 98
Cc1ccc(NC(=O)c2ccccc2NS(=O)(=O)c2ccc(Cl)s2)cc1	ugtP null kill 90
Cc1nn(-c2ccccc2)c(N2CCCC2)c1C=NNc1ccc(S(=O)(=O)Nc2ccccc2)cc1[N+](=O)[O-]	none (no result: BJeLR lethal, PrPC TRFRET)
Cc1cc(N2CCNC[C@H]2C)ccc1N1CCS(=O)(=O)CC1	none (no result: BJeLR lethal, ugtP null kill, RN4220 kill)
CCCC(=O)NC(=S)Nc1ccc(S(=O)(=O)Nc2ccc(OCC)cc2)cc1	ugtP null kill 88
N#CC(=NNc1ccc(OC(F)(F)F)cc1)C(N)=S	ugtP null kill 87 (no result: BJeLR lethal, PrPC TRFRET)
Cc1cccc(CSc2ncnc3c2cnn3Cc2ccccc2)c1	ugtP null kill 98
O=C(C(=O)N1CCC(CNS(=O)(=O)c2ccc(OC(F)(F)F)cc2)CC1)c1cc2ccccc2o1	none (no result: BJeLR lethal, ugtP null kill, RN4220 kill)
CCSc1cc(N2CCCC2)nc(-c2ccc(C)cc2)n1	none
Cc1cc(=O)n2c3c(c4c(cc13)c(CN(C)C)cc(=O)n4C)OC2	PrPC TRFRET 40 (no result: BJeLR lethal, ugtP null kill, RN4220 kill)
